Sampled rows, rich in hits. Any-hit rate of the full collection: about 21%.
Pf growth 48h: P. falciparum growth inhibition at 48 hours (one generation); P. falciparum luciferase growth in erythrocytes, 48 h; Potency, µM (titrated, usually from 28.7 µM), usual class: inhibitors; 310,000 compounds, 5.9% hits; AID 504832
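Firefly luciferase activity from engineered P. falciparum reports growth; inhibitors lower the luminescent signal. Cultures contained 2% hematocrit erythrocytes at 0.1% final parasitemia.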
CHX counter: counter-screen for Shiga toxin inhibitors: cycloheximide protein synthesis inhibition. 300,000 compounds, 12% hits. max response, %. cell reporter, cycloheximide protein synthesis inhibition counterscreen; in the data active = max response mostly above about 13%, no sharp cut-off; inactive = mostly below about 14%; note: read at 38.3 µM for the half of the compounds with a filed dose
Shiga toxin inh: blocks Shiga toxin action in Vero cells. Vero cells, Shiga toxin protein synthesis inhibition reporter. inhibition, % at 38.7 µM. 290,000 compounds, 9.2% hits; in the data active = inhibition mostly above about 28%, no sharp cut-off; inactive = mostly below about 43%
Pf growth 96h: inhibits malaria parasite growth, 96 h | 320,000 compounds, 6.9% hits | AID 504834 | Potency, µM (titrated, usually from 28.7 µM), hits mostly inhibitors | P. falciparum luciferase reporter growth, 96 h
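Luminescence readout: decreased luciferase signal marks inhibited growth of reporter-expressing P. falciparum in infected red cells (2% hematocrit, 0.05% parasitemia final), exposed to compound two generations (96 h, 37 C, 5% CO2).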
Numbers stand for hits; n = inactive; u = inconclusive; x = not tested or not shown; + = active, no number. Unless noted, calls come from the whole dose curve; as a rule, active = well fitted inhibition curve with a large enough effect; inconclusive = small, poorly fitted or top-dose-only effect, or another doubt; inactive = no such curve, though single readings can be large or run the other way.

SMILES	Pf growth 48h	CHX counter	Shiga toxin inh	Pf growth 96h
O=C(N/N=C/c1cccc2cccnc12)c1ccccc1O	u	32	84	n
Cc1cn(C2CC3OCC(NC(=O)C4CCCN4C(=O)OC(C)(C)C)C3O2)c(=O)[nH]c1=O (configuration not stated)	x	n	n	x
Cc1cccc(NC(=O)c2ccc(F)c(S(=O)(=O)N3CCC4(CC3)OCCO4)c2)c1	u	34	n	n
Nc1c(C(=O)N/N=C/c2cccnc2)cnn1-c1ccccc1	n	47	51	n
CN(C)c1ccc(/C=N/NC(=O)C(=O)N2CCCCCC2)cc1	n	26	n	u
COC(=O)Cc1[nH]n(-c2nc3ccccc3s2)c(=O)c1C(C)=O	n	17	n	x
COc1ccc(C2c3ccc(O)cc3Oc3ncn4nc(-c5ccccn5)nc4c32)cc1OC (configuration not stated)	10µM	n	n	n
O=C(/C=C/c1cccc(F)c1)c1ccc(N2CCOCC2)cc1	n	49.6	99.3	n
N#Cc1ccccc1OCC(=O)OCCCOC(=O)COc1ccccc1C#N	n	n	n	u
O=C(COc1ccc2ccccc2c1)NNC(=O)c1ccccc1	n	n	n	n
COc1ccc(C(=O)Nc2nc(-c3ccccc3)c(C(C)=O)s2)c(OC)c1	n	n	n	n
CSCc1ccc(C(=O)NCc2ccc(C)cc2)cc1	n	21	+	n
CC(Sc1nnnn1-c1ccccc1)C(=O)Nc1ccccc1-c1ccccc1 (configuration not stated)	u	n	n	2.9µM
Cc1ccc(C(=O)N(C)c2nnc(-c3ccncc3)s2)cc1	n	15	58	n
CN(C(=O)c1ccc(C#N)cc1)c1nnc(-c2ccccn2)s1	n	n	n	n
Cc1ccccc1S(=O)(=O)Cc1ccc(C(=O)NCc2ccccc2)o1	n	n	n	u
Cc1cc(C(=O)N/N=C/c2ccc(Cl)c([N+](=O)[O-])c2)c(C)n1-c1ccc(F)cc1	13µM	n	35	13µM
CCOC(=O)c1ccc2[nH]c3ccccc3c2c1	u	37	63	n
CCOc1cccc(-c2nnc3n2N=C(c2cc(OC)ccc2OC)CS3)c1	11.7µM	n	n	11.7µM
CCOc1cc(/C=C/c2nc3ccccc3c(=O)[nH]2)ccc1O	x	45	50	n
CCOc1ccc(/C=N/NC(=S)Nc2c(C)cccc2C)cc1	x	n	n	2.6µM
CSCCC(NC(C)=O)C(=O)Oc1ccc2c3c(c(=O)oc2c1)CCCC3 (configuration not stated)	n	n	n	u
COc1ccc(Nc2nc(NCc3ccco3)nc(N/N=C/c3ccc(O)cc3)n2)cc1	u	16.0	70.4	n
COc1ccc(NS(=O)(=O)c2ccc(NC(=O)C(CCSC)NC(N)=O)cc2)cc1 (configuration not stated)	n	n	n	n
Cc1ccccc1-c1nnc(Cc2ccccc2)o1	n	41	138	n
SMILES	Pf growth 48h	CHX counter	Shiga toxin inh	Pf growth 96h
CC(=O)Nc1ccc(C(=O)CSc2ncn(-c3ccccc3)n2)cc1	n	23	n	13µM
Cn1c(SCC(=O)CC(=O)Nc2ccccc2)nnc1-c1ccc(O)cc1	n	n	n	12µM
O=S(=O)(c1cc(Cl)c(Cl)cc1Cl)N1CCN2CCCC2C1 (configuration not stated)	n	n	n	n
O=c1cc[nH]c(=S)[nH]1	n	x	x	n
Cc1ccc(C(=O)NNC(=O)c2ccco2)cc1	n	39	+	n
Cc1ccc(NC(=O)NCc2ccc3c(c2)OCO3)cc1	x	16	n	n
CCCCCCCCNC(=O)/C(C#N)=C/c1ccc2c(c1)OCCO2	n	n	n	n
COc1cccc(CNc2cccc3cccnc23)c1O	n	16	+	u
O=C(Nc1cccc2ncccc12)c1ccc(F)cc1	n	n	n	n
CCCC1CC(C)(C(=O)CSc2n[nH]c(-c3ccccc3)n2)OC1=O (configuration not stated)	n	n	n	x
COc1ccc(Br)cc1CNC(=O)CCNC(=O)Cn1ccc2ccccc2c1=O	n	n	n	n
CC1CCCCC1NC1=NCCCS1 (configuration not stated)	u	n	n	n
O=C(O)CCC(=O)Nc1ccc(C(=O)OCC(=O)c2ccc(Cl)cc2)cc1	n	15	n	n
O=C(Nc1ccc(S(=O)(=O)N2CCOCC2)cc1)C1CC1	n	n	n	4.65µM
CSc1ncccc1C(=O)OCc1ccccc1Cl	n	41	n	n
COc1ccc(CNC(=O)C23CN(Cc4ccccc4)CC2C(c2ccc([N+](=O)[O-])cc2)=NO3)cc1 (configuration not stated)	6.6µM	n	n	13µM
OC(CCc1cccc(Cl)c1)c1cccs1 (configuration not stated)	x	34.6	44.4	n
COc1ccc(C2(C(=O)Nc3ccc(C)cc3)CCOCC2)cc1	u	n	n	n
C#Cc1ccc([C@H]2C=C(C(=O)N3CCOCC3)O[C@@H](OCc3ccc(CO)cc3)C2)cc1	u	n	n	u
CNc1cnn(-c2ccc(C)cc2)c(=O)c1Cl	n	40	81	n
COc1cccc(CNC(=O)Cn2ccc3cc(S(=O)(=O)N4CCCCCC4)ccc32)c1OC	u	n	n	u
COc1ccccc1NC(=S)NC(C)C(c1cccs1)N1CCOCC1 (configuration not stated)	u	n	n	u
Cc1noc(C)c1-c1ccc2ncnc(NCc3ccccc3Cl)c2c1	x	n	n	x
CCOc1cc(C(=O)NC(C)CC)cc(OCC)c1OCC (configuration not stated)	n	n	n	n
Cc1ccc(-c2csc(Nc3ccccc3)[n+]2CCc2ccccc2)cc1	12µM	23	70	2.1µM
SMILES	Pf growth 48h	CHX counter	Shiga toxin inh	Pf growth 96h
NS(=O)(=O)c1cccc(NC(=O)COc2ccc([N+](=O)[O-])cc2)c1	9.3µM	n	n	n
CNC(=O)c1ccc(NC(=O)C2CCN(S(=O)(=O)c3cccc(C(F)(F)F)c3)CC2)cc1	13µM	x	x	u
CN(C)S(=O)(=O)c1ccc(C(=O)N2CCCC2c2nc3ccccc3s2)cc1 (configuration not stated)	u	n	n	u
COc1ccc(/C=N/Nc2cn[nH]c(=O)c2Cl)cc1	n	29	n	n
O=C(c1cccs1)N1CCOCC1	n	n	n	n
Fc1cccc(CSc2nc3ccncc3[nH]2)c1	n	32	50	n
C#CCOCCOCCOCCNc1nc(N2CCN(C(=O)C(Cc3ccc(O)cc3)n3cc(C(N)CC(C)C)nn3)CC2)nc(N2CCN(C(=O)C(Cc3cc4ccccc4[nH]3)n3cc(C(N)Cc4ccc(O)cc4)nn3)CC2)n1 (configuration not stated)	u	n	n	13.1µM
CCOC(=O)COc1ccc2c(=O)c(-c3ccccc3)coc2c1	n	n	n	n
Cc1c(C(=O)Nc2ccc(F)cc2)sc2ncn(CC(=O)N3CCCCC3)c(=O)c12	n	n	n	n
CC(C(=O)NC1CCCCCC1)c1ccc([N+](=O)[O-])cc1 (configuration not stated)	n	n	x	8.3µM
COc1cc(C(=S)N2CCCC2)cc(Cl)c1OCC(=O)Nc1ccc(C)cc1C	n	n	n	n
CC(C)CC(=O)N1CCN(C(=O)c2ccc(F)cc2)CC1	n	n	n	13µM
CNC(=O)CCC(=O)Nc1ccc(C)cc1	n	n	n	n
Cc1ccc(C(=O)NCCNS(C)(=O)=O)cc1	n	n	n	u
COc1ccccc1N1CCN(C(=O)CSc2nc3ccccc3nc2N2CCC(C)CC2)CC1	u	n	n	n
